Bioassay records deposited in PubChem BioAssay by Broad Institute.
PAX8 reporter: inhibitors of PAX8-driven TPO luciferase reporter, primary screen, RMG-I cells, single concentration | SteadyGlo, 24 h | inhibition, % at 12.6 µM | 360,000 tested, 1.2% active | AID 652154, 2013;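 active = mean replicate inhibition at least 60% with every replicate also reaching 60%; inconclusive = only one of the two criteria is met; inactive = mean below 60% and not all replicates reaching 60%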;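 also: luciferase light reporting Pax8 driven TPO promoter activity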
LGR2 inh: inhibitors of bursicon-induced LGR2 CRE-luciferase signal, primary screen, cell-based, HEK293, CRE-luciferase reporter, bursicon stimulation; AID 720647, 2013; inhibition, % at 9.99 µM; 380,000 tested, 0.35% active; bursicon-stimulated, 4 h; Drosophila bursicon receptor LGR2 (rickets);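 active = drop in luminescence signal, shown as inhibition above about 50% in the replicate tests, limit read from the data, passing the limit was not always enough; inconclusive = probably only some replicates passing the limit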;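 also: agonist challenge used bursicon conditioned medium at about half maximal strength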
TRPM1 prom inh: inhibitors of MITF-dependent TRPM1 promoter reporter, primary screen, cell-based, SK-MEL-5, single point, luciferase; SK-MEL-5 TRPM1 promoter luciferase, 24 h; inhibition, % at 12.5 µM; 330,000 tested, 0.83% active; AID 488899, 2010;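 active = mean inhibition across replicates of 60% or more, whatever share of single replicates reaches that level; inconclusive = some that reach 60%, reason not given; inactive = mean inhibition across replicates below 60%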
LMP1 NFkB inh: EBV LMP1-driven NF-kappaB luciferase reporter inhibitors, primary screen, cell-based, luminescence, single point | inhibition, % at 12.5 µM | 350,000 tested, 0.69% active | LMP1-induced NF-kappaB luciferase reporter cells; in the data active = inhibition above about 41%; inconclusive = no clear call, values can overlap the other calls
Shn3 inh set2: reduction of Shn3 3'UTR firefly luciferase signal, primary screen, Schnurri-3 inhibitor project, cell-based, Clone20 osteoblasts, set 2 | Clone20 osteoblast Shn3 3'UTR firefly luciferase, 24 h | inhibition, % at 12.5 µM | 360,000 tested, 0.52% active;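 active = mean inhibition of at least 75% with every replicate also reaching 75%; inconclusive = mean inhibition at least 75% but some replicate below; inactive = mean inhibition below 75%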
EWS-Fli block: EWS/Fli-driven NR0B1 reporter inhibitors, primary screen, A673 cells, NR0B1 luciferase, luminescence, MLPCN library | AID 651661, 2012 | inhibition, % at 12.6 µM | viability-normalised | 350,000 tested, 0.67% active;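 active = mean inhibition of at least 50% after viability correction, with every replicate also passing that limit; inconclusive = mean reaches 50% but only one of two replicates passes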;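 also: firefly luciferase signal divided by Alamar Blue viability fluorescence both relative to DMSO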
DNA binder FP: DNA binders by acridine orange displacement, dose response, counter-screen for EWS/Fli inhibitor project, biochemical, fluorescence polarization, cherry-pick; shares compounds with EWS-Fli block; AC35, µM (titrated, usually from 68 µM); salmon sperm DNA acridine orange fluorescence polarization; AID 720586, 2013; 640 tested, 2% active;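 active = fitted curve reaches a 35% signal fall AC35 below twice the sample's top valid tested dose, actives reach about 48 µM in these data; inactive = the rest, including activity in the rising direction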;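 also: lower polarization ratio signals compound binding to DNA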
Large screens that a line does not name were inactive (follow-up assays come after a bar, where shown). Rows were chosen to be rich in hits. Some 2.2% of all compounds tested hit in one or more screens of this group.

Cc1ccc(S(=O)(=O)N(C)C[C@@H]2Oc3cc(C#Cc4ccncc4)ccc3S(=O)(=O)N([C@@H](C)CO)C[C@H]2C)cc1	PAX8 reporter 82.6, EWS-Fli block 52.5 (no result: LGR2 inh, TRPM1 prom inh, LMP1 NFkB inh, Shn3 inh set2) | DNA binder FP inactive
C=C(C(=O)c1ccccc1)C(c1ccccc1)C(C)C(=O)c1ccccc1 (stereo unspecified)	none (no result: EWS-Fli block)
O=C(CCNS(=O)(=O)c1ccc(OC(F)(F)F)cc1)N1CCCC1	none
C[C@@H]1CN([C@H](C)CO)C(=O)c2cc(NS(=O)(=O)c3ccc(Cl)cc3)ccc2O[C@@H]1CN(C)Cc1ccc(Cl)c(Cl)c1	EWS-Fli block 53.2 (no result: TRPM1 prom inh, LMP1 NFkB inh, Shn3 inh set2) | DNA binder FP inactive
C=C(C(=O)c1ccccc1)C(C)C(=C)C(=O)c1ccccc1	PAX8 reporter 97.5, EWS-Fli block 72.6 (no result: LGR2 inh, TRPM1 prom inh) | DNA binder FP inactive
COc1ccc(S(=O)(=O)Nc2ccc3c(c2)C(=O)N([C@H](C)CO)C[C@H](C)[C@H](CN(C)C(=O)Nc2ccc(C(F)(F)F)cc2)OCCCC[C@H](C)O3)cc1	none (no result: TRPM1 prom inh, LMP1 NFkB inh, Shn3 inh set2)
COc1ccc(C)cc1S(=O)(=O)N1CCCC(C(=O)NCc2ccccn2)C1 (stereo unspecified)	none (no result: EWS-Fli block)
CCC(=O)N1C[C@@H](C)[C@H](OC)CN(C)C(=O)c2cc(NC(=O)C3CC3)ccc2OC[C@@H]1C	none (no result: PAX8 reporter, TRPM1 prom inh, LMP1 NFkB inh, Shn3 inh set2)
C[C@H](CO)N1C[C@H](C)[C@H](CN(C)S(=O)(=O)c2ccc(F)cc2)Oc2cc(C3=CCCCC3)ccc2S1(=O)=O	none (no result: PAX8 reporter, TRPM1 prom inh, LMP1 NFkB inh, Shn3 inh set2)
C=C(C(=O)c1ccccc1)C(C(=C)C(=O)c1ccccc1)c1ccc(OC)cc1	PAX8 reporter 116.8, TRPM1 prom inh 81.5, Shn3 inh set2 96.7, EWS-Fli block 78.3 (no result: LGR2 inh) | DNA binder FP inactive
Cc1ccccc1N=CC1=C(O)c2ccccc2C1=O	LGR2 inh 100.9, EWS-Fli block 77.3 | DNA binder FP inactive
O=C(O)c1ccccc1C(=O)Nc1ccc(Oc2ccc3ccccc3c2)cc1	EWS-Fli block 57.7 | DNA binder FP inactive
NCC[C@H]1CC[C@H](NC(=O)C2CC2)[C@H](CO)O1	none (no result: PAX8 reporter, TRPM1 prom inh, LMP1 NFkB inh, Shn3 inh set2)
O=C(Nc1cccc(F)c1)N1C[C@@H]2N[C@H](C1)C2c1ccc(-c2ccncc2)cc1 (stereo partly specified)	none (no result: TRPM1 prom inh, LMP1 NFkB inh, Shn3 inh set2)
Cn1c(=O)[nH]c(=O)c2c1nc(N1CCNCC1)n2Cc1ccccc1	none
Cc1c(N=Cc2cc(Br)cc(Br)c2O)cccc1C(=O)O	LMP1 NFkB inh 68.1, EWS-Fli block 74.3 | DNA binder FP inactive
Oc1ccc(-c2cn3ccccc3n2)cc1O	none
C/C(=C\c1ccccc1)C(=O)N1CCC=CC1=O	EWS-Fli block 55.4 (no result: LGR2 inh, TRPM1 prom inh, LMP1 NFkB inh, Shn3 inh set2) | DNA binder FP inactive
Cc1c(Cc2ccc3c(c2)OCO3)sc(NC(=O)C(C)(C)C)c1C#N	EWS-Fli block 54.6 | DNA binder FP inactive
CCCN(C)C[C@H]1Oc2ncc(-c3ccccc3)cc2C(=O)N([C@@H](C)CO)C[C@H]1C	EWS-Fli block 56.0 (no result: LGR2 inh, TRPM1 prom inh, LMP1 NFkB inh, Shn3 inh set2) | DNA binder FP inactive
C[C@@H]1CN([C@@H](C)CO)S(=O)(=O)c2ccc(C#Cc3ccncc3)cc2O[C@H]1CN(C)S(=O)(=O)c1ccccc1	EWS-Fli block 72.6 (no result: PAX8 reporter, TRPM1 prom inh, LMP1 NFkB inh, Shn3 inh set2) | DNA binder FP inactive
O=C(CCS(=O)(=O)c1ccccc1)Nc1nnc(C(F)(F)F)s1	none
CCOc1ccc(N=Nc2ccc(O)c3ncccc23)cc1	TRPM1 prom inh 70.0, Shn3 inh set2 89.9, EWS-Fli block 57.8 | DNA binder FP inactive
COc1ccc(C(CC(=O)c2ccccc2)CC(=O)c2ccccc2)cc1	none
Cc1noc(C)c1NC(=O)N(C)C[C@H]1OCCCC[C@@H](C)Oc2ccc(NC(=O)Cc3ccccc3)cc2C(=O)N([C@@H](C)CO)C[C@H]1C	none (no result: PAX8 reporter, TRPM1 prom inh, LMP1 NFkB inh, Shn3 inh set2)
COc1ccc(-c2cc(C(=O)Nc3c(C)n(C)n(-c4ccccc4)c3=O)c3ccccc3n2)cc1	none
COc1cc(/C=C2\SC(=O)NC2=O)ccc1Oc1ccc([N+](=O)[O-])cc1[N+](=O)[O-]	none
C[C@@H]1CN([C@H](C)CO)C(=O)c2cc(NS(C)(=O)=O)ccc2O[C@@H]1CN(C)Cc1ccc(C(=O)Nc2ccccc2N)cc1	none (no result: PAX8 reporter, TRPM1 prom inh, LMP1 NFkB inh, Shn3 inh set2)
Cc1ccc2[nH]c3nc(N/N=C/c4cccc(O)c4)nnc3c2c1	none
O=C(Nc1ccc(Br)cc1)c1ccc(F)c(S(=O)(=O)N2CCN(c3ccccn3)CC2)c1	EWS-Fli block 59.2 | DNA binder FP inactive
Cc1noc(C)c1NC(=O)Nc1ccc2c(c1)CC(=O)N([C@H](C)CO)C[C@@H](C)[C@@H](CN(C)Cc1ccc(Cl)c(Cl)c1)O2	EWS-Fli block 61.2 (no result: TRPM1 prom inh, LMP1 NFkB inh, Shn3 inh set2) | DNA binder FP inactive
COc1ccc(C2=NNC(=Nc3cc(S(=O)(=O)N(C)C)ccc3C)SC2)c(OC)c1	PAX8 reporter 103.2, EWS-Fli block 52.3 (no result: Shn3 inh set2) | DNA binder FP inactive
Cc1cccc(/C=C(\c2nc3ccccc3[nH]2)S(=O)(=O)c2ccccc2)c1	PAX8 reporter 105.5, LGR2 inh inconclusive, TRPM1 prom inh 86.1, Shn3 inh set2 92.8, EWS-Fli block 71.4 | DNA binder FP inactive
O=C(O)c1ccccc1C(=O)Nc1ccc(Oc2cccc3ccccc23)cc1	TRPM1 prom inh 73.1, EWS-Fli block 85.7 | DNA binder FP inactive
CCOc1ccc(-c2cc(CCCC(=O)N3CCN(c4ccc(OC)cc4)CC3)no2)cc1	EWS-Fli block 60.0 | DNA binder FP inactive
C[C@H]1CN([C@@H](C)CO)S(=O)(=O)c2ccc(C#Cc3ccncc3)cc2O[C@@H]1CN(C)S(=O)(=O)c1ccccc1	EWS-Fli block 53.4 (no result: PAX8 reporter, TRPM1 prom inh, LMP1 NFkB inh, Shn3 inh set2) | DNA binder FP inactive
COc1ccc(/C=C2\Oc3ccccc3C2=O)cc1	LGR2 inh 55.6, EWS-Fli block 62.1 | DNA binder FP inactive
